Screening results (PubChem)
JNK3 blocker: JNK3 (human) kinase inhibition; P53779; purified JNK3 kinase activity, HTS; inhibition, % at 8 µM; 60,000 tested, 0.61% active; in the data active means inhibition above about 17%
ROCK2 blocker: blocks human Rho kinase 2 activity; O75116; purified ROCK2, Kinase-Glo ATP depletion luminescence; inhibition, % at 6 µM; 60,000 tested, 0.35% active;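 active means inhibition above the screen-wide mean inhibition plus 3 SD, cut at about 18% in these data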
Target sequence (O75116 whole entry, looked up): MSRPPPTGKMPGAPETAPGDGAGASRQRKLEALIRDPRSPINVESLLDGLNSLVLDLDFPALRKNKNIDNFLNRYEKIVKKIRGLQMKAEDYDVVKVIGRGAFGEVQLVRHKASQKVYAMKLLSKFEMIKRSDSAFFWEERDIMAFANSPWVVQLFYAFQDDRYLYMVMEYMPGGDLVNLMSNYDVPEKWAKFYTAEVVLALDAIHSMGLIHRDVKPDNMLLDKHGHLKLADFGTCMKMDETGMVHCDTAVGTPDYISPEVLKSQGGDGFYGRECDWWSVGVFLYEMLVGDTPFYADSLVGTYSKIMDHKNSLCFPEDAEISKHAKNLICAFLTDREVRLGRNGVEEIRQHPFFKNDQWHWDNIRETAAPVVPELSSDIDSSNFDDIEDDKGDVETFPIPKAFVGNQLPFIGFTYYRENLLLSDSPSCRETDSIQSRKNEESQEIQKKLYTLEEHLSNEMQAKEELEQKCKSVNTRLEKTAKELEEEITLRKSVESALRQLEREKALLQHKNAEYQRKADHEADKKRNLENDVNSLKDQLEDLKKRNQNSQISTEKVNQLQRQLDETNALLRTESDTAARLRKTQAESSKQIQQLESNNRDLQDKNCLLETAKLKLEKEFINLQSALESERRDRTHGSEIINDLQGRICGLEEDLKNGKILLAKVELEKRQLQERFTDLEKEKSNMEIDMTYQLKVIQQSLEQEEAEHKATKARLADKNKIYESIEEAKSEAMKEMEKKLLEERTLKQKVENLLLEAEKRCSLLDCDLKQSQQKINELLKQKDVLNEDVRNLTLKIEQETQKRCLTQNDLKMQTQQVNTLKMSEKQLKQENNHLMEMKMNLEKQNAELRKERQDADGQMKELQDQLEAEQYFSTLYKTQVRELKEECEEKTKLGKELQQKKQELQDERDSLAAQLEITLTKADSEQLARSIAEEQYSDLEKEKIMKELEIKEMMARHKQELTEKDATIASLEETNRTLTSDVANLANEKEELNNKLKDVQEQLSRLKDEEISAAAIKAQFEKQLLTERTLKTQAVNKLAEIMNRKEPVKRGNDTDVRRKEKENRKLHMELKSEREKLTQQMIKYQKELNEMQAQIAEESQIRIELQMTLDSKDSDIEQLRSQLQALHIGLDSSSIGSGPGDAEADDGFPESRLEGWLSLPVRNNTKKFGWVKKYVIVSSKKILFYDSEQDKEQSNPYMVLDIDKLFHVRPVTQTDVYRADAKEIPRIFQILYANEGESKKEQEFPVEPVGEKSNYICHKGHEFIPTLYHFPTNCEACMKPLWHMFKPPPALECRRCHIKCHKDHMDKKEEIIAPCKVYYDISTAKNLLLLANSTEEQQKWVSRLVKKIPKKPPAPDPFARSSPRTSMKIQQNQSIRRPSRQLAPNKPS
PKA kinase inh: blocks human protein kinase A activity; PKA Kemptide phosphorylation, Kinase-Glo ATP luminescence; inhibition, % at 6 µM; 65,000 tested, 0.1% active; AID 524;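 active means inhibition above the screen-wide mean inhibition plus 3 SD, cut at about 21% in these data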
D1 mod: allosteric modulators of human D1 dopamine receptor | P21728 | HEK293 D1, CRE-luciferase, dopamine EC30 potentiation; actives deviate in either direction | B-score at 10 µM | 58,000 tested, 5.9% active;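 active means luminescence count or its row- and column-corrected plate score outside the 99.7% band of the plate's sample wells, on either side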
hDAT+cocaine: human DAT dopamine uptake with cocaine, either direction | Q01959 | 110,000 tested, 1.3% active | LLC-PK1 hDAT cells, [14C]-dopamine uptake with cocaine IC80; actives deviate in either direction | B-score at 10 µM;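 active means Z score or B-score, a plate-position-corrected score, falls beyond the plate's 99.7% confidence bounds, in either direction; inactive means both scores lie inside the 99.7% bounds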
Hits are given with their value; . = inactive; / = no result given. Shown is part of a subset that was picked to be rich in hits.

SMILES	JNK3 blocker	ROCK2 blocker	PKA kinase inh	D1 mod	hDAT+cocaine
CC1=C(C(=O)OCC2CCCO2)C(c2ccc(C)o2)C2=C(CC(c3ccc(F)cc3)CC2=O)N1 (configuration not stated)	.	.	.	-3.1	.
CN1C(=O)/C(=C/c2cn(CC(=O)N3CCCCC3)c3ccccc23)c2ccccc21	/	/	/	/	3.8
COc1ccccc1-c1nnc2sc(C3CCCCC3)nn12	.	.	.	/	1.85
Nc1nc(-c2ccccc2)cc(-c2ccccc2O)n1	34.8	.	.	.	.
Cc1cccnc1NC(=O)Nc1ccc(F)cc1	.	.	.	-2.4	.
COC(=O)COc1ccc2c(-c3ccc(OC)cc3)cc(=O)oc2c1	/	/	/	/	.
O=C(CSc1nnnn1-c1ccc(F)cc1)NC1CCCCC1	.	.	.	.	.
COC(=O)c1cc(-c2ccc(OC)c(OC)c2)n[nH]1	/	/	.	7.01	.
N#CCC1c2ccccc2CCN1C(=O)Nc1ccc(Cl)cc1 (configuration not stated)	/	/	/	/	-3.2
CC(C)c1[nH]c(=O)c(C#N)c2c1COC(C)(C)C2	/	/	/	/	.
COc1cc(NC(=O)c2cc3c(C)nc4ccccc4c3o2)cc(OC)c1OC	.	.	.	-4.59	.
COc1ccc(-c2cc(C(F)F)n3ncc(C(=O)N4CCCCC4)c3n2)cc1	/	/	/	/	2.58
O=S(=O)(c1ccccc1C(F)(F)F)N1CCC(n2cnc3ccccc32)CC1	/	/	/	/	2.67
CCOC(=O)c1cc2occc2n1CC(=O)N1CCCc2ccccc21	.	.	.	4.18	.
CCN1CCN(C(=O)c2cnn3c(C(F)F)cc(-c4ccc(C)cc4)nc23)CC1	/	/	.	/	.
Cc1nc(NCC2CCCO2)c2oc3ccccc3c2n1 (configuration not stated)	/	/	.	/	.
COc1ccc(C(=O)OC(C(=O)c2ccccc2)c2ccccc2)cc1 (configuration not stated)	/	/	/	/	.
CCOC(=O)C1=C(C)NC(=S)NC1c1ccc(-c2cccc(Cl)c2C)o1 (configuration not stated)	/	/	/	/	-8.71
CCOc1cc(C2C(C(=O)OCC(C)C)=C(C)N=C3SCCC(=O)N32)ccc1OC(C)=O (configuration not stated)	.	.	.	.	.
CC(=O)c1cccc(NC(=O)CCS(=O)(=O)c2cccc3nsnc23)c1	/	/	/	/	2.49
O=C(COC(=O)c1cccnc1Cl)c1cccc(Cl)c1	/	/	/	/	.
CCCCN(CC)Cc1ccc(CNC(=O)Nc2ccccc2)o1	/	/	/	/	-2.53
Cc1ccccc1NC(=O)c1ccc(-n2cncn2)nc1	/	/	/	/	.
COc1ccccc1N1CCN(C(=O)c2ccc(NC(C)=O)cc2)CC1	.	.	.	.	-3.1
C=CCn1cc(C(=O)NCc2ccco2)c(=O)c2cc(S(=O)(=O)N3CCCCCC3)ccc21	.	.	.	.	3.3
SMILES	JNK3 blocker	ROCK2 blocker	PKA kinase inh	D1 mod	hDAT+cocaine
Cc1c(-n2cc(C(=O)O)c(=O)c3cc(F)c(N4CCCC4)c(F)c32)c(=O)n(-c2ccccc2)n1C	/	/	.	2.69	.
CCCCCCNCc1ccc(Br)cc1	/	/	/	/	.
Cc1ccc(-c2nnc(NC3CCCCC3)c3ccccc23)cc1S(=O)(=O)N1CCN(C)CC1	/	/	/	/	1.85
N#CC1=C(Nc2ccccc2)SC=C(c2ccc(Br)cc2)N=C1N1CCOCC1	/	/	/	/	-6.21
Cc1ccc(S(=O)(=O)N(C)Cc2ccc(-c3nnc4n3CCC4)cc2)cc1	.	.	.	.	2.2
CCOC(=O)/C=C/c1ccc2c(c1)S(=O)(=O)N(c1cccc(OC)c1)[C@H]2CC(=O)OCC	/	/	/	/	.
COC(=O)c1ccccc1NC(=O)c1cc(-c2ccc(OC)c(OC)c2)on1	.	.	.	.	/
O=C(O)C(c1ccccc1)C1(O)CCCC1 (configuration not stated)	.	.	.	/	1.7
CNC(=S)NNC(=O)Cc1ccc(OC)c(OC)c1	/	/	/	/	.
CCCn1c(SCC(N)=O)nnc1-c1ccco1	/	/	.	-3.19	.
O=C(NC1(C(F)(F)F)NC(=O)N(c2ccc(F)c(Cl)c2)C1=O)c1ccncc1 (configuration not stated)	/	/	/	/	-3
COC(=O)C1=C(C)NC(C)=C(C(=O)OC)C1c1ccccc1OCc1c(C)no[n+]1[O-]	.	.	.	.	.
COc1ccc(NC(=O)c2cc(-c3cccnc3)nc3ccc(C)cc23)cc1OC	/	/	/	/	.
Cc1cc(C)nc(N2CCC(C(=O)NC3CCCc4ccccc43)CC2)n1 (configuration not stated)	.	.	.	.	.
CC(=O)Nc1ccc(S(=O)(=O)N(Cc2ccco2)CC2CCCO2)cc1 (configuration not stated)	.	.	.	.	/
COc1cc(-c2nn3c(COc4ccccc4)nnc3s2)cc(OC)c1OC	.	.	.	/	.
CCOc1cc(C2/C(=C(\O)c3cc(C)ccc3C)C(=O)C(=O)N2CCN(C)C)ccc1O (configuration not stated)	/	/	.	.	.
O=c1cc(-c2ccccc2Cl)c2c([nH]1)CCC2	.	.	.	.	.
CCOC(=O)Cc1csc(SCC(=O)c2c(N)n(CC(C)C)c(=O)n(C)c2=O)n1	.	.	.	-3.88	.
CCO/N=C(\C)c1c(O)c(CC)c(-c2ccccc2)n(-c2ccccc2)c1=O	/	/	/	/	2.7
O=C(NC(=S)Nc1ccc(Oc2ccccc2)cc1)c1ccc(Cl)cc1	/	/	/	/	2.58
N#Cc1c(N)oc(-c2ccco2)c1-c1ccco1	.	.	.	18.6	.
CCOC(=O)Nc1ccccc1C(=O)N1CCOCC1	.	.	.	.	.
CN1C(=S)SC(/[N+]([O-])=C\c2cccs2)C1(C)C (configuration not stated)	.	.	.	-7.52	.
CCSc1oc(-c2ccccc2)nc1S(=O)(=O)c1ccccc1	.	.	.	.	.
SMILES	JNK3 blocker	ROCK2 blocker	PKA kinase inh	D1 mod	hDAT+cocaine
NC(=O)CSc1nnc(-c2ccco2)n1N	/	/	/	/	.
CCOC(=O)C1=C(C)N(CCCC(=O)O)C(=O)NC1c1ccc(Br)cc1 (configuration not stated)	/	/	/	/	.
CCN(C(=O)c1cc2ccccc2oc1=O)c1ccccc1	/	/	/	/	.
CC(Oc1ccc(Cl)cc1Cl)C(=O)NCCCn1ccnc1 (configuration not stated)	.	.	.	/	.
O=C(NC(=S)NCc1ccccc1)C1CCCCC1	/	/	/	/	.
CCOc1ccc(NC(=O)c2oc3ccccc3c2NC(=O)C(C)C)cc1	.	.	.	.	/
CCOC(=O)C1=C(C)NC(=O)NC1c1ccc(C)o1 (configuration not stated)	.	.	.	.	.
CCOc1ccccc1NC(=O)N1CCC(n2nnc3cc(C)ccc32)CC1	.	.	.	/	2.41
